This is a sample that favours compounds with a hit; in the whole collection about 5.8% have one here.
Luciferase inh: inhibitors of firefly luciferase; P08659; purified firefly luciferase, luminescence, 8 min; Potency, µM (top dose mostly 57.1 µM), actives largely listed as inhibitors; hit rate 2.2% among 72,000; AID 411; note: nearly all actives have a fitted effect of over 40% in size
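Inhibition of light generation by firefly luciferase from ATP and luciferin was profiled with concentration-response curves per sample, ATP held at 10 uM within the enzyme's linear range. Plates were read by luminescence after an 8-minute ambient incubation.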
TSHR ag: activates the human thyroid stimulating hormone receptor; P16473; HEK293-CNG-TSHR cells (CNG channel as cAMP sensor), membrane potential dye, cAMP; Potency, µM (top dose mostly 57.1 µM), hits mostly activators; hit rate 0.48% among 73,000; active = well fitted activation curve with a large enough effect in the main read-out, with a control signal flat, not every such curve was filed as active; inconclusive = small, poorly fitted or top-dose-only effect, or a change in a side signal; inactive = no such curve, though single readings can be large or run the other way; reference of the percent scale not stated here;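 note: the control signal comes from parental cells without the receptor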
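cAMP rise detected as CNG-channel membrane depolarization by fluorescent dye (emission 590 nm), 30 min after compound, following 60 min dye loading containing 100 uM RO 20-1724 at room temperature. Cells: TSHR/CNG HEK 293, with parental CNG HEK 293 as control.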
Bst PK mod: pyruvate kinase (B. stearothermophilus) modulation; AID 361; purified pyruvate kinase, luminescence ATP production; ribose 5-phosphate activator present at AC10; Potency, µM; hit rate 1.2% among 51,000; in the data active = potency below about 11 µM; inconclusive = mostly about 12 µM to 25 µM;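 the screen sought inhibitors and activators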
HEK293 cAMP cs: raises cAMP in parental HEK293 cells, TSHR agonist counter-screen. hit rate 2.5% among 73,000. Potency, µM (top dose mostly 57.1 µM), usual class: activators. parental HEK293 CNG cAMP sensor, membrane potential fluorescence; note: nearly all actives have a fitted effect of over 55% in size
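Parental HEK 293 cells stably expressing a modified CNG channel (no TSHR) report cAMP rise as membrane depolarization. Membrane potential dye with 100 uM RO 20-1724 was loaded for 60 min at room temperature, then compound added for 30 min; fluorescence read at 590 nm.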
GBA activity: human lysosomal glucosylceramidase modulation. purified enzyme, resorufin glucoside fluorescence (screen aimed at inhibitors), 20 min. Potency, µM. hit rate 1.1% among 48,000. AID 360; in the data active = potency below about 15 µM; inconclusive = mostly about 16 µM to 33 µM;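 note: the screen sought inhibitors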
Target sequence (P04062 whole entry, looked up): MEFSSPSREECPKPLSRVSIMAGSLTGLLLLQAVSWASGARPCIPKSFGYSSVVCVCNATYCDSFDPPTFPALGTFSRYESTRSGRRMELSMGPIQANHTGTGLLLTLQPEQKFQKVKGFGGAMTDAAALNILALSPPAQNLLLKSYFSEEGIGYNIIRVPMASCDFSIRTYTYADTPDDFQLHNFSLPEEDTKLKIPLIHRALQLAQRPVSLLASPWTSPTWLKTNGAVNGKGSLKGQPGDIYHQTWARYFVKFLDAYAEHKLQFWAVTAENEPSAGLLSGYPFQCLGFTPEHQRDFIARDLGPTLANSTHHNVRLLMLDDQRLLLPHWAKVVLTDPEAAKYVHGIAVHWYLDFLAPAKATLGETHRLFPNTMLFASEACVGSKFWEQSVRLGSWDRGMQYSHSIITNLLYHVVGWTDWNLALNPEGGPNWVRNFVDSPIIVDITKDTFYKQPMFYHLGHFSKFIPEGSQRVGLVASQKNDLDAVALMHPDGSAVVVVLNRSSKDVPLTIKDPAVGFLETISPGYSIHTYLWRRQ
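Normal human glucocerebrosidase (0.2 nM final) was assayed with resorufin β-D-glucopyranoside (30 uM final) in 50mM citric acid/KH2PO4, 10mM sodium taurocholate, 0.01% tween-20, pH 5.9. Compounds were titrated; fluorescence (Ex 548, Em 600) read after 20 min at RT.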
Large screens that a line does not name were inactive; ! = not active in a repeat. Unless noted, calls come from the whole dose curve; as a rule, active = well fitted curve in the direction sought with a large enough effect; inconclusive = small, poorly fitted or top-dose-only effect, or another doubt; inactive = no such curve, though single readings can be large; an effect the other way counts as inactive or inconclusive.

c1cc(-c2nc3ccccc3o2)nc(-c2nc3ccccc3o2)c1	none
Cc1ccc(O)c(N=Nc2ccccc2)n1	Luciferase inh 13µM! (no result: Bst PK mod, GBA activity)
Cc1ccc(OCC(=O)Nc2ccc3c(c2)nc(CCN2CCOCC2)n3C)cc1	TSHR ag inconclusive, HEK293 cAMP cs 25.1µM (no result: Bst PK mod)
CN(C)c1ccc(N=Nc2cccc3ccoc23)cc1	Luciferase inh 4µM (no result: Bst PK mod, GBA activity)
CCCCCCCCCCCCCCCCCC(=O)O[C@H](CC(=O)O)C[N+](C)(C)C	TSHR ag inconclusive, HEK293 cAMP cs inconclusive (no result: Bst PK mod, GBA activity)
N#Cc1ccc(CN2CC3(CCN(C(=O)c4cccc(F)c4)CC3)C2)cc1	none (no result: Bst PK mod, GBA activity)
COc1ccc(-c2cc(C(=O)OCC(=O)N(C)C)c3ccccc3n2)cc1	Luciferase inh 20µM, Bst PK mod 9.8
Nc1cc(-c2nn[nH]n2)ccc1F	none
Cn1c(=O)c(-c2ccccc2)nc2cncnc21	TSHR ag inconclusive, HEK293 cAMP cs 4µM (no result: Bst PK mod, GBA activity)
CCN(C(=O)c1ccnc(C(C)(C)C)c1)c1ccccc1	none
CC(=O)N1CCc2cc(NC(=O)c3ccc(C)cc3)ccc21	Luciferase inh 6.3µM, Bst PK mod inconclusive
c1ccc2c(N3CCOCC3)nc(-c3ccoc3)nc2c1	none (no result: TSHR ag, Bst PK mod, GBA activity)
CCOC(=O)C(CC)Sc1nnc2n1C(C)(C)Cc1ccccc1-2 (stereo not given)	TSHR ag inconclusive, HEK293 cAMP cs 20µM
NC(=O)c1cccc(N)c1	none (no result: Bst PK mod, GBA activity)
Clc1ccc2oc(-c3ccccn3)nc2c1	Luciferase inh 16µM, Bst PK mod inconclusive
COCCn1c(=O)c(-c2ccc(OC)cc2)nc2cnc(OCc3ccccc3)nc21	none (no result: Bst PK mod, GBA activity)
Cc1cc(C(=O)COc2cccc(-n3cnnn3)c2)c(C)n1-c1ccccc1	Luciferase inh 13µM, TSHR ag inconclusive, HEK293 cAMP cs 25µM (no result: Bst PK mod)
CCC1CCCCN1CC(=O)Nc1cc(C)nn1-c1nc(C)cc(C)n1 (stereo not given)	TSHR ag inconclusive, HEK293 cAMP cs 25µM
CC(=O)Nc1nc2ncc(C=O)nc2c(=O)[nH]1	none (no result: Bst PK mod, GBA activity)
O=C(Cc1cccs1)NCc1cccs1	none
COCC(=O)N1CCC2(CC1)CCN(c1ccccn1)CC2	none (no result: Bst PK mod, GBA activity)
O=C(CSc1nnnn1-c1ccc(Cl)cc1)NC(=O)Nc1ccc2c(c1)OCCO2	Luciferase inh 2.51µM (no result: TSHR ag)
O=C(CN1C(=O)c2cccc3cccc1c23)NCc1cccnc1	TSHR ag inconclusive, HEK293 cAMP cs inconclusive
C[C@@H]1NCC[C@H](CC(=O)O)[C@H]1CC(=O)O	none (no result: Bst PK mod, GBA activity)
c1ccc(CCc2nc(-c3ccccn3)no2)cc1	none
O=C(Nc1ccc(Cn2nnc3ccccc32)cc1)c1ccco1	none
CCC(C)(C)NC(=O)C(c1ccccc1F)N(Cc1ccco1)C(=O)Cn1nnc2ccccc21 (stereo not given)	TSHR ag inconclusive, HEK293 cAMP cs 15.8µM (no result: GBA activity)
O=C(Nc1ccc2nc(-c3ccco3)[nH]c2c1)c1cccs1	Luciferase inh 12.6µM, Bst PK mod 10.1
COC(=O)c1sc2nc3c(cc2c1N)COC(C)(C)C3	Luciferase inh 13µM (no result: Bst PK mod, GBA activity)
Cc1ccc(C(C(=O)NC2CCCC2)N(Cc2ccc(F)cc2)C(=O)c2csnn2)o1 (stereo not given)	TSHR ag inconclusive, HEK293 cAMP cs 15.8µM
O=C(c1ccc2c(c1)OCO2)N1CCCC(c2ccccc2)C1 (stereo not given)	TSHR ag inconclusive, HEK293 cAMP cs 10µM
O=C(O)CC(NC(=O)c1ccccc1NC(=O)c1ccccc1)C(=O)O (stereo not given)	none (no result: Bst PK mod, GBA activity)
CCC(c1nnnn1Cc1ccc2c(c1)OCO2)N1CCN(c2ccccc2)CC1 (stereo not given)	TSHR ag inconclusive, HEK293 cAMP cs 16µM
CCN(C(=O)N(CC)c1ccccc1)c1ccccc1	TSHR ag inconclusive, HEK293 cAMP cs 16µM (no result: Luciferase inh, Bst PK mod, GBA activity)
CC(=O)Nc1cccc(-c2nc3ccc(NC(C)=O)cc3[nH]2)c1	Luciferase inh 15.8µM
Cc1nc2scc(-c3cccs3)c2c(=O)n1-n1cccc1	TSHR ag inconclusive, HEK293 cAMP cs 31.6µM (no result: Bst PK mod, GBA activity)
Nc1nonc1-c1noc(COc2ccccc2Cl)n1	Luciferase inh 13µM (no result: Bst PK mod)
CCC(C)(C(=O)NC1CCCC1)N(Cc1ccco1)C(=O)c1ccccn1 (stereo not given)	TSHR ag inconclusive, HEK293 cAMP cs inconclusive
COc1ccc(N(CC(=O)Nc2ccc(C)c(C)c2)S(=O)(=O)c2c(C)n[nH]c2C)cc1	GBA activity 15.2
Cc1ccc(OCCSc2cc(C)nc(N)n2)cc1	TSHR ag inconclusive, HEK293 cAMP cs inconclusive (no result: Bst PK mod, GBA activity)
N#CCSc1nc2ccc(N3CCCCC3)cc2c(=O)n1Cc1ccccc1	GBA activity 15
c1ccc(Nc2ncnc3c2oc2ccccc23)cc1	TSHR ag inconclusive, Bst PK mod 5.4, HEK293 cAMP cs inconclusive
CCCCCCCCCCCCC(=O)N1CCCC[C@H]1CNC(=O)[C@@H](N)CCCCN	none (no result: Bst PK mod, GBA activity)
Clc1ccc(OCc2nc(-c3ccccn3)no2)c(Br)c1	Luciferase inh 2.5µM (no result: Bst PK mod, GBA activity)
Cc1cccc(N2CSC3=C(C#N)C(c4ccc(C)o4)CC(=O)N3C2)c1 (stereo not given)	GBA activity 15
CCn1cnc2cc(NCc3ccncc3)ccc21	none
CCNCCNC(=O)c1c(O)c2ccccc2n(CC)c1=O	TSHR ag inconclusive, HEK293 cAMP cs inconclusive
Nc1nonc1-c1nc2ccccc2n1Cc1ccc(F)cc1Cl	TSHR ag inconclusive, HEK293 cAMP cs 15.8µM
O=c1c(-c2ccccc2)nc2cncnc2n1-c1ccccc1	none (no result: Bst PK mod, GBA activity)
O=C(Nc1ccc(N2CCOCC2)cc1)c1cnsn1	Luciferase inh 4µM, Bst PK mod 7.1
OC[C@@H]1O[C@@H](n2cnc3c(SCc4ccccc4)ncnc32)[C@@H](O)[C@H]1O	none (no result: Bst PK mod, GBA activity)
Cc1cc(C)nc(-n2nc(C)cc2NC(=O)CN2CCC(C)CC2)n1	TSHR ag inconclusive, HEK293 cAMP cs inconclusive
O=C(O)CCc1nc(-c2cccs2)no1	none
CCc1ccc2[nH]c(=O)c(CN(CCCN3CCOCC3)C(=O)Nc3ccc(Cl)cc3)cc2c1	TSHR ag inconclusive, Bst PK mod 6.6, HEK293 cAMP cs inconclusive
CCOC(=O)C1CCCN(C(=O)c2cnn3c(C(F)(F)F)cc(-c4ccccc4)nc23)C1 (stereo not given)	TSHR ag inconclusive, HEK293 cAMP cs inconclusive
CCSC1=C(C#N)C(c2cccs2)C(C(=O)OC)=C(C)N1 (stereo not given)	none (no result: TSHR ag, HEK293 cAMP cs, GBA activity)
CCOc1ccccc1Oc1coc2cc(OC(=O)c3ccco3)ccc2c1=O	none
